Values joined by “and” are separate entries in the source; they are usually repeats but may differ in a detail not shown here. Equal entries are not always repeated. Over roughly 5,300 compounds, “PER2::LUC luminescence relative to vehicle control” has its median near 0.96; the highest 2% begin near 1.3. The list comes from a sample in which the highest values are over-represented; it also holds similar structures and randomly drawn compounds.
System: mPer2Luc MEF
Test: PER2::LUC luminescence relative to vehicle control (fold of vehicle); higher = higher PER2::LUC reporter signal
Conditions: 10 µM
Method in brief: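 The value is PER2::LUC luminescence expressed as fold of vehicle control. Mouse embryonic fibroblasts carrying the mPer2Luc reporter were seeded at ~3000 cells per well in 384-well plates and grown in DMEM with 10% FBS at 37 °C and 5% CO2. Compounds from commercial libraries were added at 10 μM 48 h after seeding, and luminescence was read with the ONE-Glo luciferase assay system 24 h and 30 h after treatment, followed by an alamarBlue viability assay.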

| SMILES | PER2::LUC luminescence (time after treatment 24 h) | PER2::LUC luminescence (time after treatment 30 h) |
| --- | --- | --- |
| COC(=O)c1ccc2c(c1)nc(NC(=O)c1ccccc1)n2CCCc1ccccc1 | 1.09 | 0.933 |
| Nc1ncnc2c1ncn2[C@@H]1O[C@H](CO)C[C@@H]1O | 0.952 | 0.956 |
| COc1ccc(-c2coc3cc(O)ccc3c2=O)c(OC)c1 | 1.02 | 1.05 |
| C=CCCCCCCCCCCCC(O)CC(O)COC(C)=O (stereo not given) | 0.894 | 0.95 |
| O=C(Nc1ccc(S(=O)(=O)Nc2ccccc2Cl)c(Cl)c1)c1ccccn1 | 0.992 | 1.06 |
| CN1C(=O)C[C@H](C(=O)O)[C@H]1c1cccnc1 | 1.08 | 1.07 |
| CC(=O)Nc1ccc(NC(=S)NC(=O)c2ccc(C(C)(C)C)cc2)cc1 | 0.812 | 0.973 |
| CC1(C)C=Cc2cc3ccc(=O)oc3cc2O1 | 1.26 | 1.48 |
| O=C(O)c1ccccc1C(=O)Nc1ccc(S(=O)(=O)Nc2nccs2)cc1 | 0.993 | 0.892 |
| CC(Oc1ccccc1)C(=O)N[C@@H]1C(=O)N2[C@@H]1SC(C)(C)[C@@H]2C(=O)O (stereo not given in full) | 1.02 | 0.902 |
| CC1NC(=O)NC1=O (stereo not given) | 0.946 | 0.877 |
| CC(=O)Nc1ccc(C(=O)O)cc1 | 1.03 | 0.901 |
| O=Nc1c(O)[nH]c2c(Cl)c(Cl)ccc12 | 1.05 | 1.07 |
| Clc1ccc(COC(Cn2ccnc2)c2ccc(Cl)cc2Cl)c(Cl)c1 (stereo not given) | 1.04 and 0.591 | 1.29 and 1.01 |
| Clc1ccc(COC(Cn2ccnc2)c2ccc(Cl)cc2Cl)cc1 (stereo not given) | 1.26 and 1.03 | 1.35 and 1.25 |
| CCC1=C[C@H]2CN(C1)Cc1c([nH]c3ccccc13)[C@@](C(=O)OC)(c1cc3c(cc1OC)N(C)[C@H]1[C@@](O)(C(=O)OC)[C@H](OC(C)=O)[C@]4(CC)C=CCN5CC[C@]31[C@@H]54)C2 | 0.279 | 0.324 |
| Nc1ccc(CCNc2ncnc3c2ncn3C2OC(CO)C(O)C2O)cc1 (stereo not given) | 0.951 | 0.857 |
| CC(C)c1cc(-c2n[nH]c(=O)n2-c2ccc3c(ccn3C)c2)c(O)cc1O | 0.062 | 0.052 |
| O=C(O)CCC(=O)Nc1ccc(S(=O)(=O)Nc2nccs2)cc1 | 0.666 | 0.939 |
| Cc1cccn2c(=O)c(C=C(C#N)c3nc4ccccc4s3)c(Oc3ccc(F)cc3)nc12 | 0.941 | 0.942 |
| O=C(Nc1ccc(OC(F)(F)F)cc1)c1sccc1NCc1ccnc2ccccc12 | 1.76 | 1.99 |
| O=C1C[C@@H](c2ccc(O)c(O)c2)Oc2cc(O)cc(O)c21 | 0.983 | 1.05 |

| SMILES | PER2::LUC luminescence (time after treatment 24 h) | PER2::LUC luminescence (time after treatment 30 h) |
| --- | --- | --- |
| CCOc1cc2c(c(F)c1OCC)C(=N)N(CC(=O)c1cc(N3CCOCC3)c(OC)c(C(C)(C)C)c1)C2 | 0.14 | 0.117 |
| O=c1c(O)c(-c2cc(O)c(O)c(O)c2)oc2cc(O)cc(O)c12 | 1.22 | 1.34 |
| CC1(C)CC(NC(=O)C(=O)Nc2ccc(Cl)cc2)CC(C)(C)N1 | 0.958 | 1 |
| O[C@@](Cc1ncc(CC2(C(F)(F)F)CC2)[nH]1)(c1ccc(-n2cccn2)cc1)C(F)(F)F | 0.966 | 0.921 |
| NCC(O)CC(=O)O (stereo not given) | 1.23 and 1.06 | 1.56 and 0.991 |
| Cc1cc(OCc2nc(-c3ccccc3Cl)cs2)ccc1CCC(=O)O | 1.11 | 1.28 |
| OC[C@H]1O[C@@H](n2cnc3c(Nc4ccccc4)ncnc32)[C@H](O)[C@@H]1O | 1.41 | 1.13 |
| CCC(C(=S)O[C@]12CCC[C@H](CC1)N2C)c1ccccc1 (stereo not given in full) | 0.715 | 0.77 |
| CCN(CC)CCNC(=O)COc1ccc(OC)cc1 | 1.38 | 1.49 |
| COCCOc1nc(N)c2[nH]c(=O)n(Cc3ccccc3)c2n1 | 1.21 | 1.13 |
| COc1cccc(-c2cc(=O)c3ccc(OC)cc3o2)c1 | 0.879 | 0.955 |
| CC(=O)Nc1ccc(C(=O)Nc2ccccc2N)cc1 | 0.744 | 0.677 |
| CC(C)(Cc1nc(-c2ccc(O)cn2)no1)C(=O)NC1=C(C(=O)O)CCCC1 | 1.02 | 1.08 |
| CCOc1ccccc1C(N)=O | 1.03 and 0.951 | 0.986 and 0.793 |
| CCCCNc1ccc(C(=O)OCCN(C)C)cc1 | 1.04 | 0.965 |
| CC1(O)CCC(C(C)(C)O)CC1 (stereo not given) | 0.901 and 0.99 | 0.986 and 0.688 |
| Nc1ncnc2c1c(-c1ccc(Oc3ccccc3)cc1)nn2[C@@H]1CCCNC1 | 0.544 | 0.62 |
| CC1=C(/C=C/C(C)=C/C=C/C(C)=C/C=C/C=C(C)/C=C/C=C(C)/C=C/C(=O)[C@]2(C)C[C@@H](O)CC2(C)C)C(C)(C)C[C@H](O)C1 | 0.964 | 0.922 |
| COc1cccc2oc(-c3ccccc3)cc(=O)c12 | 1.41 | 1.43 |
| CC(Cc1ccccc1)(NC(=O)CN)c1ccccc1 (racemic) | 0.964 | 1.04 |
| O=C(O)[C@H]1O[C@@H](Oc2cc3oc(-c4ccccc4)cc(=O)c3c(O)c2O)[C@H](O)[C@@H](O)[C@@H]1O | 1.22 | 1.34 |
| CCN1CCC[C@H]1CNC(=O)c1c(O)c(Cl)cc(Cl)c1OC | 1.14 and 1.02 | 0.977 and 0.877 |

| SMILES | PER2::LUC luminescence (time after treatment 24 h) | PER2::LUC luminescence (time after treatment 30 h) |
| --- | --- | --- |
| Cc1ccc(NC(=O)Nc2cc(-c3ccccc3-c3nn[nH]n3)ccc2N(CC(C)C)CC(C)C)cc1 | 0.966 | 0.93 |
| O=C1Nc2cc(Br)ccc2/C1=C1/Nc2ccccc2/C1=N\O | 0.773 | 1.09 |
| CC(C)c1c2cc(-c3ccnc(NC4CCC(NC5CCOCC5)CC4)n3)ccc2nn1C (stereo not given) | 0.008 | 0.002 |
| CC(C)=CCC[C@](C)(O)[C@H]1CC[C@]2(C)[C@@H]1CC[C@@H]1[C@@]3(C)CCC(=O)C(C)(C)[C@@H]3CC[C@]12C | 1.05 | 0.987 |
| N#CCC(C1CCCC1)n1cc(-c2ncnc3[nH]ccc23)cn1 (stereo not given) | 1.26 | 1.51 |
| CCCCC/C=C\C[C@@H](O)/C=C/c1cccc(C[C@@H](O)CCCCO)n1 | 1.07 | 0.841 |
| NC1(C(=O)O)C[C@@H](C(=O)O)[C@H](C(=O)O)C1 (racemic) | 0.98 | 0.892 |
| CC(=O)CCCCn1cnc2c1c(=O)n(C)c(=O)n2C | 0.931 | 0.944 |
| C[n+]1cc(NC(=O)c2cccc(C(=O)Nc3cc4ccccc4[n+](C)c3)n2)cc2ccccc21 | 0.697 | 0.604 |
| Cc1ccc(C(=O)Nc2ccc(S(=O)(=O)O)c3cc(S(=O)(=O)O)cc(S(=O)(=O)O)c23)cc1NC(=O)c1cccc(NC(=O)Nc2cccc(C(=O)Nc3cc(C(=O)Nc4ccc(S(=O)(=O)O)c5cc(S(=O)(=O)O)cc(S(=O)(=O)O)c45)ccc3C)c2)c1 | 0.964 and 0.875 | 0.981 and 0.97 |
| COc1ccc(-c2cc(=O)c3c(O)cc(OC)cc3o2)cc1 | 1.29 | 1.46 |
| CC(C(=O)O[C@]12CCC[C@H](CC1)N2C)c1ccc(Br)cc1 (stereo not given in full) | 0.821 | 0.934 |
| CO[C@H]1[C@H](OC(=O)c2ccc(C)[nH]2)[C@H](O)[C@@H](Oc2ccc3c(O)c(NC(=O)c4c[nH]c(C(=O)Nc5c(O)c6ccc(O[C@H]7OC(C)(C)[C@@H](OC)[C@H](OC(=O)c8ccc(C)[nH]8)[C@@H]7O)c(C)c6oc5=O)c4C)c(=O)oc3c2C)OC1(C)C | 1.1 | 1.13 |
| CCc1c(C(=O)NNC(=O)C(O)c2cc(F)cc(F)c2)ccc(O)c1C (stereo not given) | 0.99 | 0.823 |
| COc1ccc(CCC(=O)Nc2nc3ccc(Cl)cc3s2)cc1OC | 0.875 and 0.954 | 1.04 and 0.951 |
| S=C(Nc1ccccc1)Nc1nccs1 | 1.46 | 1.58 |
| O=c1ccc2cc(O)c(O)cc2o1 | 0.867 | 0.732 |
| O=C1C[C@@H](c2ccc(O)cc2)Oc2cc(O)cc(O)c21 | 1.46 | 1.25 |
| COCc1c(C(C)C)nc(C(C)C)c(/C=C/[C@@H](O)C[C@@H](O)CC(=O)O)c1-c1ccc(F)cc1 | 0.305 | 0.274 |
| O=C1/C(=C/c2ccc(O)c(O)c2)Oc2c1ccc(O[C@@H]1O[C@H](CO)[C@@H](O)[C@H](O)[C@H]1O)c2O | 0.983 | 0.93 |
| CC(C)c1noc(C2CCN(c3ncnc(Nc4ccc(S(C)(=O)=O)cc4F)c3[N+](=O)[O-])CC2)n1 | 0.972 | 0.789 |
| NC1(C(=O)O)CCc2cc(C(=O)O)ccc21 (stereo not given) | 0.992 | 0.984 |

| SMILES | PER2::LUC luminescence (time after treatment 24 h) | PER2::LUC luminescence (time after treatment 30 h) |
| --- | --- | --- |
| CC(=Cc1ccc(C(=O)O)cc1)c1ccc2c(c1)C(C)(C)CCC2(C)C | 1.66 | 1.52 |
| CC1=C(/C=C/C(C)=C\C=C\C(C)=C\C(=O)O)C(C)(C)CCC1 | 2.08 | 1.87 |
| C[C@@H]1CCNC(=O)c2cc3ccc(C(=O)Nc4nc5ccccc5n4CCCN(C)C)cc3n21 | 0.548 | 0.586 |
| O=C1c2ccccc2-n2c1nc1ccccc1c2=O | 0.998 | 0.885 |
| O=c1cnn([C@@H]2O[C@H](CO)[C@@H](O)[C@H]2O)c(=O)[nH]1 | 1.41 | 1.5 |
| Nc1nc(NC2CC2)c2ncn([C@H]3C=C[C@@H](CO)C3)c2n1 | 1.23 and 1.48 | 1.32 and 1.75 |
| CC1(C)S[C@@H]2[C@H](NC(=O)C(C(=O)O)c3ccccc3)C(=O)N2[C@H]1C(=O)O (stereo not given in full) | 1.05 | 1.03 |
| CCO/N=C1\c2ccccc2-c2nc(C#N)c(C#N)nc21 | 0.664 | 0.619 |
| Oc1ccc(/C=C/c2cc(O)cc(O)c2)cc1 | 1.46 | 1.29 |
| CC1=CC(=O)C2=C(C)CC[C@@H]3[C@H](OC(=O)[C@H]3C)[C@@H]12 | 0.959 | 0.978 |
| COc1ccc([C@@H](C)C(=O)c2ccc(O)cc2O)cc1 | 1.1 | 1.08 |
| NS(=O)(=O)C#Cc1ccccc1 | 1.18 | 0.903 |
| C[Si](C)(C)CCOCn1ccc2c(-c3cn[nH]c3)ncnc21 | 1.11 | 1.03 |
| Clc1cccc(COc2cncc(N3CCNCC3)n2)c1 | 0.246 | 0.301 |
| CC(C(=O)O)c1ccc(-c2ccccc2)c(F)c1 (stereo not given) | 1.15 | 1.06 |
| CCN(CC)C(=O)C(c1ccccc1)N1CCN(c2ccc(NC(=O)c3ccccc3-c3cccnc3)cc2F)CC1 (stereo not given) | 0.968 | 1.09 |
| N#Cc1nccc(Oc2cccc(-c3ccc(CN)cc3)c2)n1 | 0.994 | 1.14 |
| O=c1cc(-c2ccccc2)oc2cc(O)ccc12 | 1.48 | 1.84 |
| C#CCN(C)CCCOc1ccc(Cl)cc1Cl | 1.23 | 1.37 |

Reference: the supplement of paper PMC9334596
